Reference: PMC8384837, “Expanding the binding specificity for RNA recognition by a PUF domain”
Positions count from the first letter of the chain named.

Key:
Test in all cases: yeast three-hybrid, YBZ-1, SC-Leu-His + 0.5 mM 3-AT, 4 days
Conditions in all cases: tags: N-Gal4 AD-HA kept; label: inside an RPR1-promoter hybrid RNA with tandem MS2 sites; ssRNA
PUM1 PUF domain R4-RMI = PUM1 PUF domain R4-RMI (Homo sapiens, UniProt Q14671 828-1176, N971R;H972M;Q975I)
How it was run: (§1)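 Pumilio-1 PUF domain libraries, randomized (NNK) at the three base-contacting residues of each repeat, were co-expressed with matching RNA elements from a centromeric plasmid in strain YBZ-1 (LexA–MS2 coat fusion, HIS3 reporter). Transformants were plated on SC-Leu (input) and SC-Leu-His + 0.5 mM 3-AT (selection) for four days, and repeat regions were PCR-amplified and Illumina-sequenced. The interaction score is the log2 change in variant frequency from input to selection, with pseudocount 1 where absent.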

PUM1 PUF domain R5-DRN = PUM1 PUF domain R5-DRN (Homo sapiens, UniProt Q14671 828-1176, C1007D;Q1011N)
How it was run: as §1

PUM1 PUF domain R4-DFM = PUM1 PUF domain R4-DFM (Homo sapiens, UniProt Q14671 828-1176, N971D;H972F;Q975M)
How it was run: as §1

PUM1 PUF domain R6-HHS = biological target: T1, PUM1 PUF domain R6-HHS (Homo sapiens, UniProt Q14671 828-1176, N1043H;Y1044H;Q1047S)
T1 sequence: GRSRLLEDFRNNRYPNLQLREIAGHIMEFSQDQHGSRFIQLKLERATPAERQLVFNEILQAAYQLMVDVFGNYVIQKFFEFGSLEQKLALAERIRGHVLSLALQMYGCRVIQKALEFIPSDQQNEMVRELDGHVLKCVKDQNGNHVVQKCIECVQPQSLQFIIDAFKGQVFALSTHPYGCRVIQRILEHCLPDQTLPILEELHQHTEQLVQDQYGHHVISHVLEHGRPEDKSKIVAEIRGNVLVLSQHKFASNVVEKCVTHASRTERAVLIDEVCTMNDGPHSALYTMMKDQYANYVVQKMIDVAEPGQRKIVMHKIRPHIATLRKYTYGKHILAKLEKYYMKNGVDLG
How it was run: as §1

PUM1 PUF domain R6-NFW = biological target: T2, PUM1 PUF domain R6-NFW (Homo sapiens, UniProt Q14671 828-1176, Y1044F;Q1047W)
T2 sequence: T1 sequence with H216N, H217F, S220W
How it was run: as §1

PUM1 PUF domain R3-GFW = PUM1 PUF domain R3-GFW (Homo sapiens, UniProt Q14671 828-1176, C935G;R936F;Q939W)
How it was run: as §1

PUM1 PUF domain R8-HYN = PUM1 PUF domain R8-HYN (Homo sapiens, UniProt Q14671 828-1176, N1122H;Q1126N)
How it was run: as §1

PUM1 PUF domain R4-SNG = PUM1 PUF domain R4-SNG (Homo sapiens, UniProt Q14671 828-1176, N971S;H972N;Q975G)
How it was run: as §1

PUM1 PUF domain R4-TPS = PUM1 PUF domain R4-TPS (Homo sapiens, UniProt Q14671 828-1176, N971T;H972P;Q975S)
How it was run: as §1

PUM1 PUF domain R5-RLM = PUM1 PUF domain R5-RLM (Homo sapiens, UniProt Q14671 828-1176, C1007R;R1008L;Q1011M)
How it was run: as §1

PUM1 PUF domain R5-RCC = PUM1 PUF domain R5-RCC (Homo sapiens, UniProt Q14671 828-1176, C1007R;R1008C;Q1011C)
How it was run: as §1

PUM1 PUF domain R1-RKK = PUM1 PUF domain R1-RKK (Homo sapiens, UniProt Q14671 828-1176, S863R;R864K;Q867K)
How it was run: as §1

PUM1 PUF domain R1-KGT = PUM1 PUF domain R1-KGT (Homo sapiens, UniProt Q14671 828-1176, S863K;R864G;Q867T)
How it was run: as §1

PUM1 PUF domain R3-KFN = PUM1 PUF domain R3-KFN (Homo sapiens, UniProt Q14671 828-1176, C935K;R936F;Q939N)
How it was run: as §1

PUM1 PUF domain R3-IFK = PUM1 PUF domain R3-IFK (Homo sapiens, UniProt Q14671 828-1176, C935I;R936F;Q939K)
How it was run: as §1

PUM1 PUF domain R6-TWD = biological target: T3, PUM1 PUF domain R6-TWD (Homo sapiens, UniProt Q14671 828-1176, N1043T;Y1044W;Q1047D)
T3 sequence: T1 sequence with H216T, H217W, S220D
How it was run: as §1

PUM1 PUF domain R1-KIL = PUM1 PUF domain R1-KIL (Homo sapiens, UniProt Q14671 828-1176, S863K;R864I;Q867L)
How it was run: as §1

PUM1 PUF domain R2-EWG = PUM1 PUF domain R2-EWG (Homo sapiens, UniProt Q14671 828-1176, N899E;Y900W;Q903G)
How it was run: as §1

PUM1 PUF domain R8-RWI = PUM1 PUF domain R8-RWI (Homo sapiens, UniProt Q14671 828-1176, N1122R;Y1123W;Q1126I)
How it was run: as §1

How did the binding signal (PUM1 PUF domain R4-RMI) turn out when “GGCUAGAACUAGUGGAUCCCCCGGCGCCCGGCGGCUCGAGCCCGGGUAAGUGUAAAUAGUCUGCAUGCCGCCGGGCGCCAUGCCUGCAGGUCGACUCUAGAAAACAUG” was run?
The binding signal was 3.31 log2 enrichment (interaction score).

And the binding signal (PUM1 PUF domain R5-DRN)?
The binding signal was 3.15 log2 enrichment (interaction score).

And the binding signal (PUM1 PUF domain R4-DFM)?
Its binding signal is 5.89 log2 enrichment (interaction score).

What about the binding signal (PUM1 PUF domain R6-HHS) of the same sequence?
Its binding signal is 4.38 log2 enrichment (interaction score).

And the binding signal (PUM1 PUF domain R6-NFW)?
Its binding signal is 2.25 log2 enrichment (interaction score).

And the binding signal (PUM1 PUF domain R3-GFW)?
Its binding signal is 5.77 log2 enrichment (interaction score).

And the binding signal (PUM1 PUF domain R8-HYN)?
The binding signal was 2.92 log2 enrichment (interaction score).

What about the binding signal (PUM1 PUF domain R4-SNG) of the same sequence?
Its binding signal is 1.17 log2 enrichment (interaction score).

And the binding signal (PUM1 PUF domain R4-TPS)?
The binding signal was 3 log2 enrichment (interaction score).

For “GGCUAGAACUAGUGGAUCCCCCGGCGCCCGGCGGCUCGAGCCCGGGUAAGUGUCAAUAGUCUGCAUGCCGCCGGGCGCCAUGCCUGCAGGUCGACUCUAGAAAACAUG”, which binding signal (PUM1 PUF domain R5-DRN) is on record?
The binding signal was 1.45 log2 enrichment (interaction score).

What about the binding signal (PUM1 PUF domain R5-RLM) of the same sequence?
The binding signal was 1.79 log2 enrichment (interaction score).

And the binding signal (PUM1 PUF domain R5-RCC)?
Its binding signal is 4.34 log2 enrichment (interaction score).

Which results are given for “GGCUAGAACUAGUGGAUCCCCCGGCGCCCGGCGGCUCGAGCCCGGGUAAGUGUAAAUUGUCUGCAUGCCGCCGGGCGCCAUGCCUGCAGGUCGACUCUAGAAAACAUG”?
binding signal (PUM1 PUF domain R1-RKK): 3.57 log2 enrichment (interaction score); binding signal (PUM1 PUF domain R1-KGT): 3.61 log2 enrichment (interaction score)

Which results are given for “GGCUAGAACUAGUGGAUCCCCCGGCGCCCGGCGGCUCGAGCCCGGGUAAGUGUAAUUAGUCUGCAUGCCGCCGGGCGCCAUGCCUGCAGGUCGACUCUAGAAAACAUG”?
binding signal (PUM1 PUF domain R3-KFN): 3.99 log2 enrichment (interaction score); binding signal (PUM1 PUF domain R3-IFK): 2.58 log2 enrichment (interaction score)

With “GGCUAGAACUAGUGGAUCCCCCGGCGCCCGGCGGCUCGAGCCCGGGUAAGUGAAAAUAGUCUGCAUGCCGCCGGGCGCCAUGCCUGCAGGUCGACUCUAGAAAACAUG” as the sequence, how does the binding signal (PUM1 PUF domain R6-TWD) read?
Its binding signal is 3.18 log2 enrichment (interaction score).

With “GGCUAGAACUAGUGGAUCCCCCGGCGCCCGGCGGCUCGAGCCCGGGUAAGUGUACAUAGUCUGCAUGCCGCCGGGCGCCAUGCCUGCAGGUCGACUCUAGAAAACAUG” as the sequence, how does the binding signal (PUM1 PUF domain R4-DFM) read?
Its binding signal is 5.35 log2 enrichment (interaction score).

What about the binding signal (PUM1 PUF domain R4-TPS) of the same sequence?
The binding signal was 4.18 log2 enrichment (interaction score).

For “GGCUAGAACUAGUGGAUCCCCCGGCGCCCGGCGGCUCGAGCCCGGGUAAGUGUUAAUAGUCUGCAUGCCGCCGGGCGCCAUGCCUGCAGGUCGACUCUAGAAAACAUG”, which binding signal (PUM1 PUF domain R5-RLM) is on record?
The binding signal was 2.52 log2 enrichment (interaction score).

Which results are given for “GGCUAGAACUAGUGGAUCCCCCGGCGCCCGGCGGCUCGAGCCCGGGUAAGUGUAAAUCGUCUGCAUGCCGCCGGGCGCCAUGCCUGCAGGUCGACUCUAGAAAACAUG”?
binding signal (PUM1 PUF domain R1-KGT): 4.83 log2 enrichment (interaction score); binding signal (PUM1 PUF domain R1-KIL): 2.59 log2 enrichment (interaction score)

For “GGCUAGAACUAGUGGAUCCCCCGGCGCCCGGCGGCUCGAGCCCGGGUAAGUGUAAAGAGUCUGCAUGCCGCCGGGCGCCAUGCCUGCAGGUCGACUCUAGAAAACAUG”, which binding signal (PUM1 PUF domain R2-EWG) is on record?
Its binding signal is 4.05 log2 enrichment (interaction score).

For “GGCUAGAACUAGUGGAUCCCCCGGCGCCCGGCGGCUCGAGCCCGGGUAAGUGUAAAAAGUCUGCAUGCCGCCGGGCGCCAUGCCUGCAGGUCGACUCUAGAAAACAUG”, which binding signal (PUM1 PUF domain R2-EWG) is on record?
Its binding signal is 8.11 log2 enrichment (interaction score).

“GGCUAGAACUAGUGGAUCCCCCGGCGCCCGGCGGCUCGAGCCCGGGUAAGCGUAAAUAGUCUGCAUGCCGCCGGGCGCCAUGCCUGCAGGUCGACUCUAGAAAACAUG” was tested. Which binding signal (PUM1 PUF domain R8-RWI) did it give?
The binding signal was 5.86 log2 enrichment (interaction score).

How did the binding signal (PUM1 PUF domain R4-SNG) turn out when “GGCUAGAACUAGUGGAUCCCCCGGCGCCCGGCGGCUCGAGCCCGGGUAAGUGUAUAUAGUCUGCAUGCCGCCGGGCGCCAUGCCUGCAGGUCGACUCUAGAAAACAUG” was run?
Its binding signal is 3.22 log2 enrichment (interaction score).
